The values below come from PubChem BioAssay (NCATS).

Molecules are shown by their SMILES. Values joined by “and” are separate entries in the source; they are usually repeats but may differ in a detail not shown here. Equal values may be shown once. Results filed as inconclusive are left out. Active and inactive are the calls of the source. Unless noted, calls follow the shape of the full dose curve.

The nature of test [1]: Validation of Assay for Modulators of Lamin A Splicing (AID 1459; active = well fitted curve in the direction sought with a large enough effect in the signal ratio; the % refers to the signal ratio;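 also: cells exposed to compound for two days before reading; 0% is about no effect; ratio rise marks activators and ratio drop marks inhibitors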). In a few lines: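 Readout: ratio of GFP (500-530 nm) to RFP (575-640 nm) total object intensity by 488 nm laser-scanning cytometry after 48 hrs. Cells were HeLa S3 clones carrying lamin A-EGFP minigene plus DsRed2 viability reporter; vehicle 0.5% DMSO final.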
In test [2] the target is DNA repair nuclease/redox regulator APEX1 (Homo sapiens) (UniProt P27695). The test can be described thus: qHTS Validation Assay for Inhibitors of the Human Apurinic/apyrimidinic Endonuclease 1 (APE1) (AID 1705; active = well fitted curve in the direction sought with a large enough effect; an effect the other way counts as inactive or inconclusive;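 also: TAMRA fluorescence gain over two minutes as APE1 cuts a quenched THF abasic duplex; % is scaled to controls: 0 for no effect and ±100 for the full control effect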). Summed up: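 Read-out: TAMRA fluorescence (525 nm ex, 598 nm em) from cleavage of a quenched THF abasic-site duplex, 50 nM final; activity taken as intensity change between third and first of three reads 60 s apart.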

Test [3] in a line: qHTS Assay for Lipid Storage Modulators (AID 1519). As to activity change, negative = inhibition: % is scaled to controls: 0 for no effect and ±100 for the full control effect. The settings on record: Drosophila S3 cells, BODIPY lipid droplet/cell ratio, laser cytometry, cells loaded with oleic acid. In a few lines:
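Cells seeded at 5,000 per well were treated with compounds over a concentration series and loaded with oleic acid (400 uM, as added). Lipid droplet fluorescence (488 nm excitation, 500-530 nm channel) was read by laser-scanning cytometry and normalized to 20 uM Triacsin C.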
Background: In qHTS, concentration-response curves come from the screen itself.

Test [4] deals with Alpha-galactosidase A (Homo sapiens) (UniProt P06280). Description: Counterscreen for Glucocerebrosidase Inhibitors: qHTS Assay for Human alpha-Galactosidase at pH 4.5 (AID 992; active = well fitted curve in the direction sought with a large enough effect; an effect the other way counts as inactive or inconclusive; also: 0% is about no effect). Summed up:
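Quantitative HTS: compounds tested from 0.7 nM up to 77 uM against 2 nM enzyme with 80 uM 4-MU alpha-D-galactopyranoside. The 20 min room-temperature reaction is stopped with 1M NaOH/1M glycine, pH 10.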
For orientation: A counterscreen serves to expose hits that act by an unwanted route or on another target.

Test [5] has as its target alpha-glucosidase (Oryza sativa, rice) (UniProt Q653V4). Description: Counterscreen for Glucocerebrosidase Inhibitors: qHTS Assay for Rice alpha-Glucosidase at pH 5.0 (AID 997; active = well fitted curve in the direction sought with a large enough effect; an effect the other way counts as inactive or inconclusive;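 also: 0% = full activity with enzyme and -100% = basal without enzyme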). In a few lines: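 Rice alpha-glucosidase (4 nM final) with 400 uM 4-methylumbelliferyl-alpha-D-glucopyranoside in citrate buffer pH 5.0, 20 min at room temperature, stopped at pH 10; fluorescence 365/440 nm, compounds 0.7 nM–77 uM, AC50 from Hill fits.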

Where [6] appears, read: measured here: cell count channel max response.
[7] abbreviates: measured here: lipid channel max response.

DNA repair nuclease/redox regulator APEX1 (Homo sapiens), sequence (P27695 whole entry, looked up): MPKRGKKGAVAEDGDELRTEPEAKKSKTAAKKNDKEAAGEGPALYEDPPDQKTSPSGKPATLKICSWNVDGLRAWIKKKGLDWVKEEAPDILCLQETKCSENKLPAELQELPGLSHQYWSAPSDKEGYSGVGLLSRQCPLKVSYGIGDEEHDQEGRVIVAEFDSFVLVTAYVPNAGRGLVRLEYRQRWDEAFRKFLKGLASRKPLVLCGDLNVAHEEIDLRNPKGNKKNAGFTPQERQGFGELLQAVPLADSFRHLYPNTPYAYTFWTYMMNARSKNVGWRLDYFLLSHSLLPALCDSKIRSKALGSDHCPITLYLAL
Alpha-galactosidase A (Homo sapiens), sequence (P06280 whole entry, looked up): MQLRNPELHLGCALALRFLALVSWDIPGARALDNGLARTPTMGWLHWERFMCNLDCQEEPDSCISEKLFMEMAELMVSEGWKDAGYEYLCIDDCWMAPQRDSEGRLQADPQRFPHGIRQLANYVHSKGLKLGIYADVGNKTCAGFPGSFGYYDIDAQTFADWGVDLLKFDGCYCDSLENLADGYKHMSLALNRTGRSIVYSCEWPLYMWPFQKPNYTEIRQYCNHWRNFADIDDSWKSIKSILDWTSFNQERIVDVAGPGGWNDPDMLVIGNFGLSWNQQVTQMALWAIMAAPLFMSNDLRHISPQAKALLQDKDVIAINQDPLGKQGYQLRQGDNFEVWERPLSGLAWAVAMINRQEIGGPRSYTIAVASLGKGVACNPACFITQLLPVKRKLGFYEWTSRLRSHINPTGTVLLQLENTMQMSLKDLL

As for `O=C(O)C1CCCN(CCC=C(c2ccccc2)c2ccccc2)C1` (stereo not given), the call in test [1] and in test [2] was inactive.
In the case of `NCCCC(O)(P(=O)(O)O)P(=O)(O)O`, the activity change, negative = inhibition in test [3] (at 57.5 µM (top of the series)) was 6.27% (inactive). The max response was -1.05% in test [3] (setting [6]) and 16.4% in test [3] (setting [7]).
On to `CCN(CC)CC#CCOC(=O)C(O)(c1ccccc1)C1CCCCC1` (stereo not given), for which the result in test [1] and in test [2] was inactive.
`CCCCOc1ccc(CC(=O)NO)cc1`: the activity change, negative = inhibition in test [3] (at 25.7 µM (top of the series)) was 0.283% (inactive). For the same compound, the values for the max response in test [3] (setting [6]) and in test [3] (setting [7]) were -2.68% and -0.905%, respectively.
In the case of `NC(=O)N1c2ccccc2CC(=O)c2ccccc21`, in test [3] (at 57.5 µM (top of the series)), the activity change, negative = inhibition is 6.03% (inactive). Moreover, the max response in test [3] (setting [6]) is 10.2%; in test [3] (setting [7]) it was 19.4%.
For the compound `CN(C)CCc1c[nH]c2ccc(CS(=O)(=O)N3CCCC3)cc12`, the activity change, negative = inhibition in test [3] (at 57.5 µM (top of the series)) is 5.82% (inactive). The max response amounted to 19.2% in test [3] (setting [6]) and 27.5% in test [3] (setting [7]).
As for `O=S(=O)(O)CCS`, in test [3] (at 57.5 µM (top of the series)), the activity change, negative = inhibition is 4.92% (inactive). Further, the values for the max response in test [3] (setting [6]) and in test [3] (setting [7]) were 14.6% and 25.1%, respectively.
In the case of `CC(C)NCC(O)c1ccc(NS(C)(=O)=O)cc1` (stereo not given), the compound was classed as inactive in test [1] and in test [2].
Consider `CC1=C(C(=O)O)N2C(=O)[C@@H](NC(=O)C(N)c3ccccc3)[C@H]2SC1` (stereo not given in full), for which the compound was called inactive in test [1] and in test [2].
For `CNS(=O)(=O)Cc1ccc2[nH]cc(CCN(C)C)c2c1`, in test [3] (at 57.5 µM (top of the series)), the activity change, negative = inhibition is 8.81% (inactive). Further, the max response in test [3] (setting [6]) turned out to be 40%; in test [3] (setting [7]) it was 52.5%.
`CCN1CCCC1CNC(=O)c1cc(S(N)(=O)=O)ccc1OC` (stereo not given): the compound was called inactive in test [1] and in test [2]. In addition, the activity change, negative = inhibition in test [3] (at 57.5 µM (top of the series)) was 2.89% (inactive). Moreover, the max response came out at 2.98% in test [3] (setting [6]) and 5.52% in test [3] (setting [7]).
With `O=S(=O)(c1cccc2cnccc12)N1CCCNCC1`, the activity change, negative = inhibition in test [3] (at 57.5 µM (top of the series)) is -2.33% (inactive). In addition, the max response was determined as 9.76% in test [3] (setting [6]) and 6.29% in test [3] (setting [7]).
`Nc1nc(=S)c2[nH]cnc2[nH]1`: the activity change, negative = inhibition in test [3] (at 57.5 µM (top of the series)) is 8.45% (inactive). Besides, the max response worked out at 14.3% in test [3] (setting [6]) and 28.9% in test [3] (setting [7]).
Consider `CC(=O)CC(c1ccccc1)c1c(O)c2ccccc2oc1=O` (stereo not given), for which, in test [3] (at 57.5 µM (top of the series)), the activity change, negative = inhibition is 15.6% (inactive). Also, the max response came out at 10.6% in test [3] (setting [6]) and 30.9% in test [3] (setting [7]).
`CN(Cc1cc(Br)cc(Br)c1N)C1CCCCC1`: in test [3] (at 57.5 µM (top of the series)), the activity change, negative = inhibition is -8.74% (inactive). Moreover, the max response in test [3] (setting [6]) is -7.97%; in test [3] (setting [7]) it was -15.4%.
With `Nc1[nH]c(=O)ncc1F`, the activity change, negative = inhibition in test [3] (at 25.7 µM (top of the series)) was 0.855% (inactive). Besides, the max response amounted to 2.68% in test [3] (setting [6]) and 3.39% in test [3] (setting [7]).
Take `Oc1c(Cl)cc(Cl)c2cccnc12`: the activity change, negative = inhibition in test [3] (at 57.5 µM (top of the series)) is -20.1% (inactive). The max response is -11.5% in test [3] (setting [6]) and -27.9% in test [3] (setting [7]).
`OC(Cn1cncn1)(Cn1cncn1)c1ccc(F)cc1F`: the activity change, negative = inhibition in test [3] (at 57.5 µM (top of the series)) was 11.9% (inactive). Also, the max response in test [3] (setting [6]) was determined as 12.6%; in test [3] (setting [7]), 26.4%.
On to `C1CCC(C(CC2CCCCN2)C2CCCCC2)CC1` (stereo not given), for which, in test [3] (at 57.5 µM (top of the series)), the activity change, negative = inhibition is -9.69% (inactive). For the same compound, the max response in test [3] (setting [6]) is -15.8%; in test [3] (setting [7]), -21.2%.
In the case of `CN1CCCC(n2nc(Cc3ccc(Cl)cc3)c3ccccc3c2=O)CC1` (stereo not given), the activity change, negative = inhibition in test [3] (at 57.5 µM (top of the series)) is 4.52% (inactive). In addition, the max response in test [3] (setting [6]) is -4.14%; in test [3] (setting [7]) it was 2.11%.
On the same counts, the results for `COC(=O)Nc1nc2ccc(Sc3ccccc3)cc2[nH]1` are 4.46% (inactive), -3.56% and 3.98%.
Consider `Nc1nc(N)c2nc(CNc3ccc(C(=O)NC(CCC(=O)O)C(=O)O)cc3)cnc2n1` (stereo not given), for which, in test [3] (at 57.5 µM (top of the series)), the activity change, negative = inhibition was 6.58% (inactive) and 1.3% (inactive). Moreover, the max response in test [3] (setting [6]) was 6.78% and -3.02%; in test [3] (setting [7]), 18.5% and 0.109%.
As to `OCc1ccc(-c2nn(Cc3ccccc3)c3ccccc23)o1`, the call in test [4], in test [5], in test [1] and in test [2] was inactive.
`COc1ccc2c(c1)c(CC(=O)OCC(=O)O)c(C)n2C(=O)c1ccc(Cl)cc1`: the activity change, negative = inhibition in test [3] (at 25.7 µM (top of the series)) is 1.43% (inactive). Moreover, the results for the max response in test [3] (setting [6]) and in test [3] (setting [7]) were 9.96% and 10.1%, respectively.
For `CCCCS(=N)(=O)CCC(N)C(=O)O` (stereo not given), the result in test [1] and in test [2] was inactive. For the same compound, the activity change, negative = inhibition in test [3] (at 57.5 µM (top of the series)) is 7.27% (inactive). Also, the max response is 23.2% in test [3] (setting [6]) and 33.5% in test [3] (setting [7]).
On to `CC[C@H](NC(C)C)[C@H](O)c1ccc(O)c2[nH]c(=O)ccc12`, for which, in test [3] (at 57.5 µM (top of the series)), the activity change, negative = inhibition was -1.12% (inactive). Besides, the values for the max response in test [3] (setting [6]) and in test [3] (setting [7]) were -20.9% and -21.9%, respectively.
`CNNCc1ccc(C(=O)NC(C)C)cc1`: in test [3] (at 25.7 µM (top of the series)), the activity change, negative = inhibition is 1.45% (inactive). The max response in test [3] (setting [6]) was -0.816%; in test [3] (setting [7]), 0.0882%.
Turning to `S=P(N1CC1)(N1CC1)N1CC1`, the activity change, negative = inhibition in test [3] (at 57.5 µM (top of the series)) was 7.1% (inactive). Moreover, the results for the max response in test [3] (setting [6]) and in test [3] (setting [7]) were 5.1% and 17.7%, respectively.
